Reference: PubChem BioAssay
Several values for one entry are separate records, joined by “and”; a condition that tells them apart may be missing. Equal values may be shown once. Activity calls are given as the source filed them.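 Rule for the calls, unless noted: active = compounds whose cell count with miR-34 switched on is under 0.7 times the count with it off; inactive = the rest.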

What was measured:
[1] = circadian clock period modulators, cell-based, LOPAC library, luminescence reporter (AID 2774; call rule not given here;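 note: values are relative to mean of DMSO wells on each plate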); conditions: circadian reporter cells, at 7 µM, actives lie on both sides
[2] = tested on: Hepatitis C virus NS3 helicase; test: HCV NS3 helicase inhibitors, primary screen, biochemical, fluorescence polarization, LOPAC1280 library (AID 687035; in the data active = inhibition above about 37%); conditions: Purified HCV NS3 helicase, Cy5-dT15 ssDNA binding fluorescence polarization; stronger effect = higher value; concentration not given here
[3] = Cy5 fluorescence quenching or enhancement artefacts, artefact control for HCV NS3 helicase inhibitor project, biochemical, LOPAC1280 (AID 687037; call rule not given here); conditions: Cy5-DNA-NS3h complex fluorescence interference counterscreen
[4] = sensitizers of A549 cells to miR-34 induction, primary screen, imaging, A549 dox-inducible miR-34, nuclei and caspase counts (AID 1347080); conditions: A549 miR-34 inducible, Hoechst nuclei count, 48 h
[5] = phospholipid biosynthesis inhibitors in animal cells, primary screen, cell-based, LOPAC library, screen 4 (AID 1347384; call rule not given here); conditions: phospholipid biosynthesis inhibition screen, at 10 µM
[6] = viability rescue of complex I mutant cybrids, primary screen, cell-based, galactose medium, ATP luminescence (AID 1645843;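 active = z-score of at least 1.8 in each of two replicates, scored against plate mean and spread of sample wells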;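 note: positive z means more ATP and so rescue of galactose-driven cybrid death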); conditions: complex I mutant cybrid cells, 72 h, stronger effect = higher value
[7] = inhibitors of Cryptococcus chitosan production, flow cytometry, Cibacron Brilliant Red staining (AID 1347148; call rule not given here;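 note: compound exposure lasted three days at 37 degrees C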); conditions: Cryptococcus neoformans chitosan, stronger effect = lower value; at 10 µM unless noted
[8] = hESC survival regulators, cell-based (AID 493140; call rule not given here;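 note: cells exposed to compounds for four days before counting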); conditions: human embryonic stem cell survival screen; stronger effect = higher value
[9] = survival rescue of mitochondrial mutant cells in low glucose, primary screen, MELAS cybrids, Rieske KO mouse fibroblasts, CellTiter-Glo (AID 1508586;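 active = mean z-score across replicates of 1.96 or higher in either the MELAS or the Rieske mutant cell line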;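 note: z relative to plate mean and SD of compound and empty wells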)
[10] = measured here: relative caspase fold change +Dox/-Dox
[11] = measured here: total cells with miR-34 induction, stronger effect = lower value
[12] = measured here: total cells without miR-34 induction
[13] = MELAS cybrid survival, CellTiter-Glo 48 h, stronger effect = higher value
[14] = Rieske KO mouse fibroblast survival, CellTiter-Glo 72 h
[15] = stronger effect = lower value, cell number ratio, induced over uninduced

O=C1CC[C@@]2(O)C3Cc4ccc(O)c5c4C2(CCN3CC2CC2)[C@H]1O5 (stereo partly drawn)
period change [1]: -0.05 h (inactive) | inhibition [2]: -6% (inactive) | fluorescence ratio (interference) [3]: 1 (inactive) | fold change ([4]; stronger effect = lower value): 1.1 (inactive) | fold change [4, 10]: 1.19 | cell count [4, 11]: 11300 | cell count [4, 12]: 10300 | outcome [5]: inactive | z-score [6]: 0.445 (inactive)

C[C@@H]1O[C@H](C[N+](C)(C)C)C[C@H]1O
period change [1]: -0.03 h (inactive) | inhibition [2]: -2% (inactive) | fluorescence ratio (interference) [3]: 1 (inactive) | fold change ([4]; stronger effect = lower value): 1.05 (inactive) | fold change [4, 10]: 1.87 | cell count [4, 11]: 10900 | cell count [4, 12]: 10400 | outcome [5]: inactive | z-score [6]: 0.675 (inactive)

CC(C)(O)[C@H]1O[C@H]2CC[C@@]3(C)[C@@](O)(CC[C@H]4Cc5c([nH]c6ccccc56)[C@@]43C)C2=CC1=O
fold change ([4]; stronger effect = lower value): 1.09 (inactive) | fold change [4, 10]: 1.67 | cell count [4, 11]: 3780 | cell count [4, 12]: 3460 | fold fluorescence [7]: 8.47 [at 114.8 µM] (inactive)

CCCCC[C@@H](/C=C/C=C\CCCCCCCC(=O)O)OO
survival [8]: 94.8 (inactive) | fold change ([4]; stronger effect = lower value): 0.981 (inactive) | fold change [4, 10]: 1.1 | cell count [4, 11]: 5710 | cell count [4, 12]: 5820 | fold fluorescence [7]: 6.27 [at 1 µM] (inactive)

CCCCC/C=C\C/C=C\C/C=C\C=C\[C@H](CCCC(=O)O)OO
survival [8]: 114 (inactive) | fold change ([4]; stronger effect = lower value): 0.99 (inactive) | fold change [4, 10]: 1.08 | cell count [4, 11]: 5950 | cell count [4, 12]: 6010 | fold fluorescence [7]: 5.34 [at 1 µM] (inactive)

CCCCC/C=C\C/C=C\C/C=C\C/C=C\CCCCCC(=O)NCCO
survival [8]: 86.3 (inactive) | fold change ([4]; stronger effect = lower value): 1.02 (inactive) and 1.04 (inactive) | fold change [4, 10]: 1.64 and 1.22 | cell count [4, 11]: 5810 and 5940 | cell count [4, 12]: 5700 and 5690 | fold fluorescence [7]: 5.48 (inactive)

CCN1C[C@@]2(COC)C3[C@@H](OC)C4[C@@H]1C3([C@@H]1C[C@@]3(O)[C@H](OC(=O)c5ccccc5)[C@@H]1[C@]4(OC(C)=O)[C@@H](O)[C@@H]3OC)[C@H](OC)C[C@H]2O
inhibition [2]: -4% (inactive) | fluorescence ratio (interference) [3]: 1 (inactive) | fold change ([4]; stronger effect = lower value): 1.01 (inactive) | fold change [4, 10]: 1.67 | cell count [4, 11]: 10600 | cell count [4, 12]: 10500 | outcome [5]: inactive | z-score [6]: 0.075 (inactive)

COc1ccc2c(c1)C13CCCCC1C(C2)N(C)CC3 (stereo not drawn)
period change [1]: 0 h (inactive) | inhibition [2]: -1% (inactive) | fluorescence ratio (interference) [3]: 1.1 (inactive) | fold change ([4]; stronger effect = lower value): 1.04 (inactive) | fold change [4, 10]: 1.15 | cell count [4, 11]: 10100 | cell count [4, 12]: 9710 | outcome [5]: inactive | z-score [6]: -0.635 (inactive)

CCN1C[C@]2(OC(=O)c3ccccc3NC(C)=O)CCC(OC)[C@]34C1C(C[C@H]23)[C@@]1(O)CC(OC)[C@H]2C[C@H]4[C@]1(O)C2OC (stereo partly drawn)
fold change ([4]; stronger effect = lower value): 0.952 (inactive) | fold change [4, 10]: 0.833 | cell count [4, 11]: 7310 | cell count [4, 12]: 7680 | z-score [9, 13]: -0.466 (inactive) | z-score [9, 14]: -0.118

COC1CCC(OC2C[C@H]([C@]3(C)CC[C@]4(CC(O)C(C)[C@@H](C(C)C=C(C)C(=O)C(C)CC(C)C(=O)O)O4)O3)O[C@]3(O[C@@H]([C@H]4O[C@@](O)(CO)C(C)CC4C)CC3C)C2C)OC1C (stereo partly drawn)
fold change [4, 15]: 0.953 (inactive) | fold change [4, 10]: 1.13 | cell count [4, 11]: 874 | cell count [4, 12]: 918 | z-score [9, 13]: 0.291 (inactive) | z-score [9, 14]: -2.77

CCCN1CCO[C@@H]2c3cc(O)ccc3OC[C@@H]21
fold change [4, 15]: 0.947 (inactive) | fold change [4, 10]: 0.482 | cell count [4, 11]: 8140 | cell count [4, 12]: 8590 | z-score [9, 13]: 0.111 (inactive) | z-score [9, 14]: 0.146

C#C[C@@]1(O)C=C[C@H]2[C@@H]3CCC4=CC(=O)CC[C@@H]4[C@@H]3CC[C@@]21CC
fold change [4, 15]: 0.87 (inactive) | fold change [4, 10]: 1.21 | cell count [4, 11]: 7070 | cell count [4, 12]: 8120 | z-score [9, 13]: -0.518 (inactive) | z-score [9, 14]: 0.382

O=[N+]([O-])C=Cc1ccc2c(c1)OCO2
fold change [4, 15]: 0.859 (inactive) | fold change [4, 10]: 0.554 | cell count [4, 11]: 5450 | cell count [4, 12]: 6350 | z-score [9, 13]: 0.246 (inactive) | z-score [9, 14]: -0.259

Cc1c(N)nc(C(CC(N)=O)NCC(N)C(N)=O)nc1C(=O)NC(C(=O)NC(C)C(O)C(C)C(=O)NC(C(=O)NCCc1nc(-c2nc(C(=O)NCCC[S+](C)C)cs2)cs1)C(C)O)C(OC1OC(CO)C(O)C(O)[C@H]1OC1OC(CO)C(O)C(OC(N)=O)C1O)c1cnc[nH]1 (stereo partly drawn)
fold change [4, 15]: 1.05 (inactive) | fold change [4, 10]: 0.471 | cell count [4, 11]: 3100 | cell count [4, 12]: 2960 | z-score [9, 13]: -0.352 (inactive) | z-score [9, 14]: -0.104

COCC1OC(=O)c2coc3c2[C@@]1(C)C1=C(C3=O)[C@@H]2CCC(=O)[C@@]2(C)CC1OC(C)=O (stereo partly drawn)
fold change [4, 15]: 0.933 (inactive) | fold change [4, 10]: 0.632 | cell count [4, 11]: 3850 | cell count [4, 12]: 4130 | z-score [9, 13]: 3.45 (active) | z-score [9, 14]: -0.534

CCCC[N+]1(C)[C@@H]2CC(OC(=O)C(CO)c3ccccc3)C[C@H]1[C@@H]1O[C@@H]12 (stereo partly drawn)
fold change [4, 15]: 0.94 (inactive) | fold change [4, 10]: 1.14 | cell count [4, 11]: 9330 | cell count [4, 12]: 9930 | z-score [9, 13]: -0.311 (inactive) | z-score [9, 14]: 0.426

O=c1cccc2n1CC1CNCC2C1 (stereo not drawn)
fold change ([4]; stronger effect = lower value): 0.908 (inactive) | fold change [4, 10]: 1.17 | cell count [4, 11]: 7650 | cell count [4, 12]: 8430 | z-score [9, 13]: -0.233 (inactive) | z-score [9, 14]: -0.215

NC(N)=NOCCC(N)C(=O)O (stereo not drawn)
inhibition [2]: 0% (inactive) | fluorescence ratio (interference) [3]: 1.1 (inactive) | fold change ([4]; stronger effect = lower value): 0.949 (inactive) | fold change [4, 10]: 1.82 | cell count [4, 11]: 9120 | cell count [4, 12]: 9610 | outcome [5]: inactive | z-score [6]: 0.49 (inactive)

C[C@]12CCC(O)CC1=CC[C@@H]1[C@H]2CC[C@]2(C)C(=O)CC[C@@H]12 (stereo partly drawn)
fold change ([4]; stronger effect = lower value): 0.867 (inactive) | fold change [4, 10]: 0.858 | cell count [4, 11]: 8270 | cell count [4, 12]: 9530 | z-score [9, 13]: -0.412 (inactive) | z-score [9, 14]: 0.289

CC1CC[C@H]2C(C)C(=O)O[C@@H]3O[C@@]4(C)CC[C@@H]1[C@]32OO4 (stereo partly drawn)
fold change [4, 15]: 0.916 (inactive) | fold change [4, 10]: 0.744 | cell count [4, 11]: 6910 | cell count [4, 12]: 7540 | z-score [9, 13]: -0.427 (inactive) | z-score [9, 14]: 0.217

O=C1C=CC[C@@H]2[C@@H]3CCCN4CCC[C@@H](CN12)[C@@H]34
fold change [4, 15]: 0.92 (inactive) | fold change [4, 10]: 0.733 | cell count [4, 11]: 9530 | cell count [4, 12]: 10400 | z-score [9, 13]: -0.329 (inactive) | z-score [9, 14]: 0.595
